We go through 40 molecules from the supplement of paper PMC10941209.

A number with no mark means an inactive call.

The subject of this test is Toxoplasma gondii RH 2F1 tachyzoites (intracellular in HFF). The test is described as follows: parasite survival relative to DMSO control; higher = less antiparasitic activity, active = 20 or less. The note with it: 1 µM; 72 h. Here is the method:
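Primary single-dose screen of the MMV Pandemic Response Box at 1 uM against T. gondii RH-2F1 (beta-galactosidase) tachyzoites in HFF cells, 72 h at 37 C. Parasite growth read by CPRG absorbance at 570 nm and normalised to DMSO-treated infected controls (% survival); pyrimethamine was the reference drug. The paper calls at least 80% inhibition a hit.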
`CC#C[C@]1(O)CC[C@H]2[C@@H]3CCC4=CC(=O)CCC4=C3[C@@H](c3ccc(N(C)C)cc3)C[C@@]21C`: the parasite survival was 45.7%.

Consider `NC(=O)c1nccn([C@@H]2O[C@H](CO)[C@@H](O)[C@H]2O)c1=O`, for which the parasite survival is 59.3%.

Consider `CN(C)c1[nH]c(=O)ncc1F`, for which the parasite survival was 36.6%.

For `NC(=S)N/N=C/c1ncccc1N`, the parasite survival was 37.3%.

For the molecule `Nc1nc2c(ncn2/C=C2/CC2(CO)CO)c(=O)[nH]1`, the parasite survival was 84.8%.

With `CCN1CCN(Cc2nc3ccc([N+](=O)[O-])cc3c(=O)n2-c2ccccc2F)CC1`, the parasite survival was 59.6%.

Take `Nc1nc(F)nc2c1ncn2[C@H]1O[C@@H](CO)[C@H](O)[C@@H]1O`: the parasite survival is 30%.

Take `O=c1cc(OCc2ccccc2)ccn1Cc1ccccc1`: the parasite survival was 37%.

For the molecule `Cc1cc(C2CCCCC2)n(O)c(=O)c1`, the parasite survival was 15.8% (active).

Regarding `O=C(/C=C/n1cnc(-c2cc(C(F)(F)F)cc(C(F)(F)F)c2)n1)NNc1cnccn1`, the parasite survival was 20.8%.

As for `Cc1ccn2c(C(=O)NCc3ccccc3)c(C)nc2c1`, the parasite survival is 49.6%.

As to `COc1ccc(C)cc1NC(=O)c1ccc(S(=O)(=O)N2CCCCC2)cc1`, the parasite survival was 60%.

In the case of `C[C@@]1(O)[C@H](O)[C@@H](CO)O[C@H]1n1ccc2c(N)ncnc21`, the parasite survival is 58.6%.

With `O=C(Cc1ccccc1F)Nc1nc2ccccc2[nH]1`, the parasite survival was 38.1%.

Take `O=C(CC1Sc2ncnn2C1=O)Nc1ccc(Br)cc1` (stereo not given): the parasite survival is 28.1%.

`Cc1ccc(Oc2ccccc2-c2csc(N=C3NCCCN3)n2)c(C)c1`: the parasite survival was 30.1%.

For the molecule `O=S(=O)(NCB(O)O)c1cc2c(Cl)ccc(Cl)c2s1`, the parasite survival is 54.4%.

For `COCCn1cnc2c(O)nc(Nc3ccccc3)nc21`, the parasite survival is 67%.

For the molecule `CCC(C)NCC(O)Cn1c2ccc(Cl)cc2c2cc(Cl)ccc21` (stereo not given), the parasite survival is 26.8%.

As to `O=C(O)[C@H]1C2CCC(CC2)[C@@H]1Nc1nc(-c2c[nH]c3ncc(F)cc23)ncc1F`, the parasite survival was 44.8%.

With `CC[C@@H](CO)NCCN[C@@H](CC)CO`, the parasite survival is 55.4%.

On to `O=C(N[C@H](Cc1cccc2ccccc12)C(=O)NCCc1c[nH]cn1)C1Cc2ccccc2C1`, for which the parasite survival was 33.7%.

As for `CN(C)CC(=O)Nc1ccc2[nH]c(=O)c3ccccc3c2c1`, the parasite survival was 55.3%.

Turning to `O=[N+]([O-])/C(Br)=C/c1ccc(Br)o1`, the parasite survival was 26.6%.

In the case of `O=C(O)CSc1cc(NS(=O)(=O)c2cccc3cccnc23)c2ccccc2c1O`, the parasite survival was 60.2%.

As for `O=C(O)C(Cc1c[nH]c2ccccc12)N1C(=O)c2ccccc2C1=O` (stereo not given), the parasite survival is 46.6%.

Regarding `CCCCc1ccc(C(=O)O)nc1`, the parasite survival is 54.6%.

As for `CCC(C)n1ncn(-c2ccc(N3CCN(c4ccc(OCC5COC(Cn6cncn6)(c6ccc(Cl)cc6Cl)O5)cc4)CC3)cc2)c1=O` (stereo not given), the parasite survival was 3.93% (active).

On to `CC(C)N(c1cc(-c2ccccc2)sc1C(=O)O)C(=O)[C@H]1CC[C@H](C)CC1`, for which the parasite survival was 65%.

For the molecule `CC(C)(C)NC(=O)[C@@H]1CN(Cc2cnc3occc3c2)CCN1C[C@@H](O)C[C@@H](Cc1ccccc1)C(=O)N[C@H]1c2ccccc2C[C@H]1O`, the parasite survival was 58.1%.

With `COc1c(NC(=O)[C@H]2CC[C@@H](COc3ccc([N+](=O)[O-])cc3)CC2)c(F)cc2c(=O)c(C(=O)O)cn(C3CC3)c12`, the parasite survival is 47.7%.

As to `Cc1cc(C)n(O)c(=O)c1`, the parasite survival was 49.3%.

As for `CNC(=O)C1O[C@@H](n2cnc3c(NCc4cccc(I)c4)nc(Cl)nc32)[C@H](O)[C@@H]1O` (stereo not given in full), the parasite survival is 68.3%.

With `O=C(O)COc1cccc2c1CC[C@](O)(COC(=O)N(c1ccccc1)c1ccccc1)C2`, the parasite survival is 76.3%.

As to `O=C(Nc1nnc(-c2ccc(Cl)cc2)o1)c1ccc(F)cc1`, the parasite survival was 41.1%.

As to `Cc1c(N)cccc1Cn1ccc(OCCc2cccs2)cc1=O`, the parasite survival is 48.8%.

For `CN1c2ccc(Cl)cc2N(c2ccccc2)C(=O)c2cn(Cc3ccc(CN4CCOCC4)cc3)nc21`, the parasite survival is 44%.

`C[C@H]1COc2c(N3CCN(C)CC3)c(F)cc3c(=O)c(C(=O)O)cn1c23`: the parasite survival was 51.4%.

`CCN(CC)CCn1c(=N)n(CC(O)COc2ccc(Cl)cc2Cl)c2ccccc21` (stereo not given): the parasite survival is 26.7%.

`Cc1[nH]c2ccccc2c1CC(=O)N[C@@H](Cc1ccccc1)C(=O)N(C)c1ccccc1`: the parasite survival was 83.1%.
